aSyn yeast inh: qHTS of alpha-syn Inhibitors | Yeast expressing alpha-synuclein, growth rescue, BacTiter-Glo, 24 h | Potency, µM (series often up to 46.1 µM), without a hit: at the top dose growth rescue (activation), usual class: activators | 0.14% of 370,000 active; also: % of control where 0% means no effect; nearly all actives have a fitted effect of over 65% in size
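Rescue of yeast growth: cells expressing toxic alpha-synuclein, induced in galactose at OD600 0.02, incubated with compound 24 h at 30 C. ATP luminescence quantified growth; inhibitors of toxicity appear as activators.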
Abeta rescue: qHTS for compounds that reverse cellular toxicity of Amyloid beta (A-beta) peptide in yeast: Primary Screen; yeast expressing A-beta42, growth rescue, OD600, 48 h; response scale: 0% DMSO, 100% iron-clioquinol control; Potency, µM (series often up to 46.1 µM), hits mostly activators; 0.063% of 410,000 active; also: nearly all actives have a fitted effect of over 55% in size
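Yeast growth medium received pinned compounds, then yeast cells expressing toxic A-beta were added; plates incubated at 30 C for 48 hr. Growth read as absorbance at 600 nm, normalized to DMSO and equimolar FeCl3 plus clioquinol controls.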
TDP43 rescue: qHTS of TDP-43 Inhibitors; TDP-43 expressing yeast growth rescue, BacTiter-Glo, 24 h; Potency, µM (doses to about 46.1 µM), without a hit: top-dose growth rescue (activation), hits mostly activators; 1.8% of 410,000 active; also: % of control where 0% means no effect; nearly all actives have a fitted effect of over 50% in size
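Growth rescue of TDP-43-toxic yeast measured as ATP luminescence (BacTiter-Glo). Cells grown to mid-log in raffinose, induced in galactose at OD600=0.02, exposed to compound 24 hr at 30 deg C.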
FUS suppressor: qHTS for Suppressors of FUS Proteinopathy: Primary screen using FUS-linked yeast assay; S. cerevisiae FUS-expressing, growth rescue, OD600, 24 h; Potency, µM (top dose mostly 76.6 µM), actives largely listed as activators; 0.24% of 390,000 active;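 also: plate controls were DMSO vehicle for no effect and reference control for full effect; nearly all actives have a fitted effect of over 55% in size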
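Read-out: OD at 600 nm after 24hr at 30C, reporting rescue of FUS-induced yeast toxicity. Cells at OD 0.005 in galactose (2%) minimal medium; compounds tested in a dilution series; CP55940 titration from 92uM final as control.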
Numbers without * were called inactive; i = inactive; ? = inconclusive; . = no result shown; ! = repeats disagree; [ ] = remark or other dose. Shown are actives, neighbours in structure and some others; about 2.1% of the full set was active somewhere. Calls follow the shape of the dose curve; as a rule, active = well fitted curve in the direction sought with a large enough effect; inconclusive = small, poorly fitted or top-dose-only effect, or another doubt; inactive = no such curve, though single readings can be large; an effect the other way counts as inactive or inconclusive. Potency is read from the fitted curve at half-maximal effect.

SMILES	aSyn yeast inh	Abeta rescue	TDP43 rescue	FUS suppressor
Fc1ccc(-c2nc3ccc(Cl)cn3c2Cc2cccc(Cl)c2)cc1	-1%	i	25%	i
c1ccc2sc(-c3ccncc3)nc2c1	?	i	2%	i
O=C(NCc1cccnc1)/C(=C/c1ccccc1)NC(=O)c1ccccc1	0%	i	13%	i
COc1ccccc1CNC(=O)CCCn1c(=O)c2ccccc2n(Cc2ccccc2C#N)c1=O	.	i	-15%	i
Cc1nc2ccc(NC(=O)COc3ccccc3)cc2s1	-68%	i	?	i
CCCCc1nc2cc(C(=O)N3CCCC(OCCC)C3)ccc2o1 (stereo unspecified)	9%	i	14µM*	i
COC(=O)c1ccc(CSc2c(C(C)C)cnc3c2c(=O)n(C)c(=O)n3C)cc1	.	i	?	i
c1ccc(Oc2ccc(-c3ccn[nH]3)cc2)cc1	-28%	i	14µM*	i
O=C(COC(=O)c1c(Cl)cccc1Cl)Nc1ccccc1Br	3%	i	14µM*	.
Cc1cccc2c(C(=O)N3CCN(c4ccccn4)CC3)cc(-c3cccc(Br)c3)nc12	12%	i	18µM*	?
COc1ccccc1N1CCN(c2cc(C)nc3nncn23)CC1	.	i	3%	i
CCn1c(COc2ccccc2)nnc1SCC(=O)Nc1cc(C)ccc1OC	-10%	i	1%	i
COc1cccc(CNC(=O)Cn2cccc2C(=O)c2ccccc2)c1	.	i	20%	i
CCN(CC)c1ccc(NC(=O)CSc2nc3ccccc3c(=O)n2-c2cc(S(=O)(=O)N(C)C)ccc2C)cc1	-2%	i	-11%	35µM*
COc1ccc(-c2cn3c(C)c(C(=O)N4CCN(c5ccc(F)cc5)CC4)sc3n2)cc1	1%	i	2%	i
O=[N+]([O-])c1ccc(-c2ccc(/C=N/Nc3nc(N4CCCCC4)nc(N4CCCCC4)n3)o2)cc1	-8%	i	14µM*	i
Cc1ccc(F)cc1NS(=O)(=O)c1ccc(Cl)s1	13%[1.84 µM]	i	35µM*	i
Cc1ccc(C(=O)/C=C/c2ccc(-c3ccc(C)cc3)o2)cc1	23%	i	-25%	14µM*
COc1cc(OC)cc(C(=O)N2CCCc3ccccc32)c1	10%	i	4%	i
C[C@]12CC[C@H](O)CC1=CCC1C2CC[C@@]2(C)C1CC[C@@H]2NCc1ccccc1 (stereo partly specified)	1%	i	1.1µM*	i
COc1ccc(S(=O)(=O)NCCc2sc(-c3ccccc3)nc2C)cc1F	5%	i	22µM*	i
O=C(CSc1cc(Cl)ccc1Cl)Nc1ccc(N2CCOCC2)cc1	0%	i	16µM*	i
Cc1c(C(=O)N2CCC(C)CC2)c(S(=O)(=O)Nc2cccc(C#N)c2)c(C)n1C	.	i	0%	i
CCC1=Nc2cc(C(=O)NCc3ccco3)ccc2Sc2ccccc21	10%	i	?	i
CCOc1ccc(C(=O)N2CCc3ccccc32)cc1	-4%	i	11%	i
SMILES	aSyn yeast inh	Abeta rescue	TDP43 rescue	FUS suppressor
CCN(CCN(C)Cl)/[N+]([O-])=N/Oc1ccc([N+](=O)[O-])cc1[N+](=O)[O-]	-25%	.	.	.
CC(C)(C)C(=O)Nc1ccccc1C(=O)Nc1cc(Cl)ccc1Cl	-1%	i	22µM*	i
CCOc1ccc(CNC(=O)C2CCCN(c3nc4c(C)cc(C)cc4s3)C2)cc1 (stereo unspecified)	.	i	17%	i
Cc1cccc(NC(=S)N2CCCCC2)c1	-5%	?	-13%	.
Cc1cc(Nc2nc(Cl)c(Cl)cc2Cl)n(-c2ccccc2)n1	0%	i	18µM*	.
COc1ccc(C(=O)OCc2c(-c3cccc(OC)c3)ncc3ccccc23)cc1	1%	i	19%	i
CC(=O)N1N=C(c2cccc([N+](=O)[O-])c2)OC1c1ccccc1Cl (stereo unspecified)	7%	i	22µM*	i
Cn1c(=O)oc2cc(S(=O)(=O)N3CCN(CCO)CC3)ccc21	.	.	.	i
COc1ccc(OCCSc2nnc3sc4ccccc4n23)cc1	12%	i	16µM*	i
COc1ccc(CSc2ccc(-c3nc4ccccn4c3NCc3ccccc3)cc2OC)cc1	-33%	i	35µM*	?
COc1ccccc1OCCNC(=O)C(=O)c1c[nH]c2ccccc12	12%	i	?	i
O=[N+]([O-])c1ccc(/C=C2\C=C(C(O)c3ccc([N+](=O)[O-])cc3)c3ccccc32)cc1 (stereo unspecified)	13%	.	.	.
CC12CCC(O)CC1=CCC1C2CCC2(C)C1CCC21CCC(=O)O1 (stereo unspecified)	2%	i	30%	.
Cc1nc(C(=O)Nc2cccc(Cl)c2)nn1-c1cc(OC(C)C)c(Cl)cc1Cl	-11%	i	5%	32µM*
Cc1c(C(=O)n2cnc3ccccc32)cccc1[N+](=O)[O-]	-2%	i	?	i
Cc1ccc(C(=O)Nc2nc(-c3ccccn3)cs2)cc1S(=O)(=O)N1CCOCC1	13µM*	i	?	i
O=C(Nc1nc(-c2cccs2)cs1)c1ccc(Cl)s1	-34%	i	3.5µM*	i
CC(Sc1nnnn1C)C(=O)Nc1ccc(Oc2ccccc2)cc1 (stereo unspecified)	1%	i	16µM*	i
FC(F)(F)c1ccccc1Cc1c(-c2cccc(Br)c2)nc2c3ccccc3ccn12	2%	i	14µM*	i
CC[C@@H](C)C(NC(=O)OC(C)(C)C)c1cn([C@@H](CCCCNC(=O)OC(C)(C)C)C(=O)N2CCN(C(=O)OC(C)(C)C)CC2)nn1 (stereo partly specified)	3%	i	0%	i
S=C(NCCc1ccccc1)Nc1ccc(N2CCCCC2)cc1	-9%	8.9µM*	30%	i
CCN1C(C(=O)c2ccccc2)=C(OC(=O)COc2ccccc2)c2ccccc2S1(=O)=O	.	i	?	i
O=C1CC(c2ccc(O)c(O)c2)Oc2cc(O)cc(O)c21 (stereo unspecified)	1%	i	8%	i
O=C(C[n+]1c(Cl)ccc2ccccc21)c1ccc2ccccc2c1	7%	.	.	.
Cc1cccc(NC2=C(Cl)C(=O)OC2OC(C)C)c1 (stereo unspecified)	1%	i	13µM*	i
SMILES	aSyn yeast inh	Abeta rescue	TDP43 rescue	FUS suppressor
CC(O)(c1cccc(F)c1)c1nc(-c2ccccc2)cs1 (stereo unspecified)	8%	i	36%	i
CN(C)C(=O)COc1ccccc1C(=O)OCC(=O)Nc1ccc(Oc2ccc(Br)cc2)cc1	4%	.	.	.
COc1ccc(N2C(=O)CC(N3CCC(O)(c4ccc(Br)cc4)CC3)C2=O)cc1 (stereo unspecified)	9%	i	20µM*	i
O=[N+]([O-])c1cc([N+](=O)[O-])c2c(=Nc3ccccc3)n(-c3ccccc3)n(O)c2c1	-7%	i	13µM*	i
CN(C)c1ccc(C2CCc3ccccc3N2C(=O)c2ccccc2)cc1 (stereo unspecified)	-8%	.	.	.
Cc1cc(C)n(-c2nc(NC(C)C)nc(NC(C)(C)C)n2)n1	1%	.	.	.
CN1CCN(c2oc(/C=C/c3ccc(F)cc3)nc2C#N)CC1	.	i	11%	i

Screening results from PubChem BioAssay.
